Test results published in paper PMC7862700, “An all-to-all approach to the identification of sequence-specific readers for epigenetic DNA modifications on cytosine”.

How the values were obtained:
Assay in all cases: DAPPL (digital affinity profiling via proximity ligation, sequencing); 10 mM Tris-HCl pH 7.5, 50 mM NaCl, 1 mM DTT, 4% glycerol, room temperature, 30 min; GST-TFs on glutathione beads, 16-mer random dsDNA library, 0.1% formaldehyde crosslink after washing; high values mean tight binding
Settings in all cases: protein: recombinant; tags: N-terminal GST; dsDNA, one strand shown
ERF = molecular target: T1, ERF (Homo sapiens, UniProt P50548 1-548)
T1 sequence: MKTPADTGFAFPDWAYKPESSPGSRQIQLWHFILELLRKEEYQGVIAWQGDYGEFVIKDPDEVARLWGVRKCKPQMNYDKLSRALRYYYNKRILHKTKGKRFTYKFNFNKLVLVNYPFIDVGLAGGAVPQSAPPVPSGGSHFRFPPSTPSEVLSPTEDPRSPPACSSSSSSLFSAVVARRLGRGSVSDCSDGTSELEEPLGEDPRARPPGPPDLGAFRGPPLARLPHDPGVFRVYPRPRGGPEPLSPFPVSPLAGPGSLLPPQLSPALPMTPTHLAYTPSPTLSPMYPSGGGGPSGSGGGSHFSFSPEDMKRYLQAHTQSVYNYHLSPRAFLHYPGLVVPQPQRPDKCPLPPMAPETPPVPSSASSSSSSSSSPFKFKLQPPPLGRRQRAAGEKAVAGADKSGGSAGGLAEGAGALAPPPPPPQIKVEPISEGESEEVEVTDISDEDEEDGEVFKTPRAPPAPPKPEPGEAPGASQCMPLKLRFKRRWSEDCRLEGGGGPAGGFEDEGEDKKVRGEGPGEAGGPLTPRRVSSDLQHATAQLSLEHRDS
How it was run: (§1)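 Yeast served to express human transcription factors as GST fusions, which were then captured on glutathione beads and labelled with DNA barcodes. Pooled with a tag-only sample, they were incubated with 200 nmole of a 16-mer random double-stranded DNA library for 30 min at room temperature in Tris/NaCl/DTT/glycerol buffer, washed, crosslinked with 0.1% formaldehyde, ligated by proximity, amplified by PCR and sequenced. Dividing each hexamer's read frequency for a factor by its frequency for the tag-only sample gives the binding signal.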

ETV3L = molecular target: T2, ETV3L (Homo sapiens, UniProt Q6ZN32 1-361)
T2 sequence: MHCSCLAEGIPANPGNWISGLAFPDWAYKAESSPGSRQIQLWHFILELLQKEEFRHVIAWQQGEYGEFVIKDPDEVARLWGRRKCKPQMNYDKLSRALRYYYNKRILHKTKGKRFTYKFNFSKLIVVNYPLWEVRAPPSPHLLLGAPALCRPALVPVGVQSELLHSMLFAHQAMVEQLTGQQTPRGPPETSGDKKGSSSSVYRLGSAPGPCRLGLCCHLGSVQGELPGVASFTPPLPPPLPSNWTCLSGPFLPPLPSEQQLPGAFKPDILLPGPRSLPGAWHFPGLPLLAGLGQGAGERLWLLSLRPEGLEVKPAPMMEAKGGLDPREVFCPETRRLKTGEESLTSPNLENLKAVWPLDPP
How it was run: as §1

ETS2 = molecular target: T3, ETS2 (Homo sapiens, UniProt P15036 1-469)
T3 sequence: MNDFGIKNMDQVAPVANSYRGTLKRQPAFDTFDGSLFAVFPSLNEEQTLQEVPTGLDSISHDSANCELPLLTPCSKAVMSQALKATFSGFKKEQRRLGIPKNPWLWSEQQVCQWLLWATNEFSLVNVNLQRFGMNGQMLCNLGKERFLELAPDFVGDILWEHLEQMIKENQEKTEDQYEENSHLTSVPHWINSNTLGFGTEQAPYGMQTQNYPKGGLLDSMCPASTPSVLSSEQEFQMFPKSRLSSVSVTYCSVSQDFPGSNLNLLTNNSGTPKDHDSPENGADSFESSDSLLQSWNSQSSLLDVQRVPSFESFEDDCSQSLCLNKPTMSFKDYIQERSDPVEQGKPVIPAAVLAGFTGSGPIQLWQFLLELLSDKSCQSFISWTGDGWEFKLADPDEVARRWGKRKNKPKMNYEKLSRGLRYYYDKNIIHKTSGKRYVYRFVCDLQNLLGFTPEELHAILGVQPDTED
How it was run: as §1

SPDEF = molecular target: T4, SPDEF (Homo sapiens, UniProt O95238 1-335)
T4 sequence: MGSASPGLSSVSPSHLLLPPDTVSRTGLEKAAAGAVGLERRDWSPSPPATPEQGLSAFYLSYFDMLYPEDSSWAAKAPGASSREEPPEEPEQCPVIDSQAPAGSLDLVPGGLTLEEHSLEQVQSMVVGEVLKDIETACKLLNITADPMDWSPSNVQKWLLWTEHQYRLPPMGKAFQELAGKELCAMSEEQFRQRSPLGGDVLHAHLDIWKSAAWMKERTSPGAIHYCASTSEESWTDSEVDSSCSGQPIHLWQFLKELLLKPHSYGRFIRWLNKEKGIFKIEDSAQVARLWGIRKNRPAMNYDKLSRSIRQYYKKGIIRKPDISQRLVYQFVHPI
How it was run: as §1

ETV7 = molecular target: T5, ETV7 (Homo sapiens, UniProt Q9Y603 1-341)
T5 sequence: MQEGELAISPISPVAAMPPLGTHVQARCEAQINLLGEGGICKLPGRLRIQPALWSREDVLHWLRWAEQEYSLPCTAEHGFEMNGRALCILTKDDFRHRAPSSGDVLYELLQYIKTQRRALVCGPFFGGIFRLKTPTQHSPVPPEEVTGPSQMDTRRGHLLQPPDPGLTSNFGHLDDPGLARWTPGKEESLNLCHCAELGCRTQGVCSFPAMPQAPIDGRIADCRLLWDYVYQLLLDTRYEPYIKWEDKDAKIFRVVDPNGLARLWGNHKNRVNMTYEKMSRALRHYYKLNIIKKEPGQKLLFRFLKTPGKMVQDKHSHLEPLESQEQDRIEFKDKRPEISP
How it was run: as §1

ELF5 = molecular target: T6, ELF5 (Homo sapiens, UniProt Q9UKW6-2 1-255)
T6 sequence: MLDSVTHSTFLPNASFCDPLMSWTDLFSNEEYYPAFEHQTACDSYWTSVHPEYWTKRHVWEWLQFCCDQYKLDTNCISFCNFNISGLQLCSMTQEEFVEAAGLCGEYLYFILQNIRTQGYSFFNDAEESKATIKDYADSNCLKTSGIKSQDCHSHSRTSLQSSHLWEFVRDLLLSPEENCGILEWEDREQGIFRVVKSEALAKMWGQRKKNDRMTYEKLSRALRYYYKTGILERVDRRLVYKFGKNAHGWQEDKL
How it was run: as §1

ETV3 = molecular target: T7, ETV3 (Homo sapiens, UniProt P41162-2 1-143)
T7 sequence: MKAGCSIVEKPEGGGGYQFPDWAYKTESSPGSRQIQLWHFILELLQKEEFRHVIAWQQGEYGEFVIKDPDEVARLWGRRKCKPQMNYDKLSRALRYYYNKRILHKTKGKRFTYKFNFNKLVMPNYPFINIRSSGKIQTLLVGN
How it was run: as §1

ETV6 = ETV6 (Homo sapiens, UniProt P41212 1-452)
How it was run: as §1

Chain of ETV6 (P41212 whole entry): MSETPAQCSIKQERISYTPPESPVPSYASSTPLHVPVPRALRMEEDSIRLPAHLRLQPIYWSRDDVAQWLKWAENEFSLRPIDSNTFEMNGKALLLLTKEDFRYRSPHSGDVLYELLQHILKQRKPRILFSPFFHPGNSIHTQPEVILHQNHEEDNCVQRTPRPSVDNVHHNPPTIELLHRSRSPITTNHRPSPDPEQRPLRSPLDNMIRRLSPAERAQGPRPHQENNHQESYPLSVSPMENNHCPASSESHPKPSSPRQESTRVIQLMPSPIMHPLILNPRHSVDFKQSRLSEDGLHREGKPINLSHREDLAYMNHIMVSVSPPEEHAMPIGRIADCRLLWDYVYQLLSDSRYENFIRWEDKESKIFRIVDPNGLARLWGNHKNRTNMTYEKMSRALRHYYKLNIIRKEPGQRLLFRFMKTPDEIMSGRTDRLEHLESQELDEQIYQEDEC

Row | Sequence | binding signal (ERF) | binding signal (ETV3L) | binding signal (ETS2) | binding signal (SPDEF) | binding signal (ETV7) | binding signal (ELF5) | binding signal (ETV3) | binding signal (ETV6)
1 | TGCCTG | 1.46 fold enrichment (6-mer frequency, TF over GST control) | 1.28 fold enrichment (6-mer frequency, TF over GST control) | 1.28 fold enrichment (6-mer frequency, TF over GST control) | 1.36 fold enrichment (6-mer frequency, TF over GST control) | 1.17 fold enrichment (6-mer frequency, TF over GST control) | 1.27 fold enrichment (6-mer frequency, TF over GST control) | 1.31 fold enrichment (6-mer frequency, TF over GST control) | 1.18 fold enrichment (6-mer frequency, TF over GST control)
2 | ATGTAC | 1.19 fold enrichment (6-mer frequency, TF over GST control) | 1.32 fold enrichment (6-mer frequency, TF over GST control) | 1.42 fold enrichment (6-mer frequency, TF over GST control) | 1.67 fold enrichment (6-mer frequency, TF over GST control) | 1.41 fold enrichment (6-mer frequency, TF over GST control) | 1.28 fold enrichment (6-mer frequency, TF over GST control) | 1.19 fold enrichment (6-mer frequency, TF over GST control) | 1.32 fold enrichment (6-mer frequency, TF over GST control)
3 | GTCCCT | 1.22 fold enrichment (6-mer frequency, TF over GST control) | 1.16 fold enrichment (6-mer frequency, TF over GST control) | 1.31 fold enrichment (6-mer frequency, TF over GST control) | 1.37 fold enrichment (6-mer frequency, TF over GST control) | 1.22 fold enrichment (6-mer frequency, TF over GST control) | 1.23 fold enrichment (6-mer frequency, TF over GST control) | 1.26 fold enrichment (6-mer frequency, TF over GST control) | 1.21 fold enrichment (6-mer frequency, TF over GST control)
4 | TGATTC | 1.07 fold enrichment (6-mer frequency, TF over GST control) | 1.09 fold enrichment (6-mer frequency, TF over GST control) | 1.06 fold enrichment (6-mer frequency, TF over GST control) | 1.04 fold enrichment (6-mer frequency, TF over GST control) | 1.13 fold enrichment (6-mer frequency, TF over GST control) | 1.03 fold enrichment (6-mer frequency, TF over GST control) | 1.15 fold enrichment (6-mer frequency, TF over GST control) | 1.06 fold enrichment (6-mer frequency, TF over GST control)
5 | GATGGT | 1.22 fold enrichment (6-mer frequency, TF over GST control) | 1.19 fold enrichment (6-mer frequency, TF over GST control) | 1.13 fold enrichment (6-mer frequency, TF over GST control) | 1.04 fold enrichment (6-mer frequency, TF over GST control) | 1.06 fold enrichment (6-mer frequency, TF over GST control) | 1.08 fold enrichment (6-mer frequency, TF over GST control) | 1.12 fold enrichment (6-mer frequency, TF over GST control) | 1.1 fold enrichment (6-mer frequency, TF over GST control)
6 | CCACAT | 1.28 fold enrichment (6-mer frequency, TF over GST control) | 1.15 fold enrichment (6-mer frequency, TF over GST control) | 1.2 fold enrichment (6-mer frequency, TF over GST control) | 1.22 fold enrichment (6-mer frequency, TF over GST control) | 1.05 fold enrichment (6-mer frequency, TF over GST control) | 1.15 fold enrichment (6-mer frequency, TF over GST control) | 1.17 fold enrichment (6-mer frequency, TF over GST control) | 1.2 fold enrichment (6-mer frequency, TF over GST control)
7 | TGCGAA | 1.07 fold enrichment (6-mer frequency, TF over GST control) | 1.1 fold enrichment (6-mer frequency, TF over GST control) | 1.1 fold enrichment (6-mer frequency, TF over GST control) | 1.2 fold enrichment (6-mer frequency, TF over GST control) | 1.18 fold enrichment (6-mer frequency, TF over GST control) | 1.13 fold enrichment (6-mer frequency, TF over GST control) | 1.16 fold enrichment (6-mer frequency, TF over GST control) | 1.09 fold enrichment (6-mer frequency, TF over GST control)
8 | CTCGTG | 1.12 fold enrichment (6-mer frequency, TF over GST control) | 1.01 fold enrichment (6-mer frequency, TF over GST control) | 1.13 fold enrichment (6-mer frequency, TF over GST control) | 1.07 fold enrichment (6-mer frequency, TF over GST control) | 1.12 fold enrichment (6-mer frequency, TF over GST control) | 1.11 fold enrichment (6-mer frequency, TF over GST control) | 1.08 fold enrichment (6-mer frequency, TF over GST control) | 1.02 fold enrichment (6-mer frequency, TF over GST control)
9 | TCTGGT | 1.34 fold enrichment (6-mer frequency, TF over GST control) | 1.26 fold enrichment (6-mer frequency, TF over GST control) | 1.16 fold enrichment (6-mer frequency, TF over GST control) | 1.28 fold enrichment (6-mer frequency, TF over GST control) | 1.35 fold enrichment (6-mer frequency, TF over GST control) | 1.26 fold enrichment (6-mer frequency, TF over GST control) | 1.29 fold enrichment (6-mer frequency, TF over GST control) | 1.17 fold enrichment (6-mer frequency, TF over GST control)
